In paper PMC7862700, “An all-to-all approach to the identification of sequence-specific readers for epigenetic DNA modifications on cytosine”:

Experiments:
Assay in all cases: DAPPL (digital affinity profiling via proximity ligation, sequencing); 10 mM Tris-HCl pH 7.5, 50 mM NaCl, 1 mM DTT, 4% glycerol, room temperature, 30 min; GST-TFs on glutathione beads, 16-mer random dsDNA library, 0.1% formaldehyde crosslink after washing; high values mean tight binding
Conditions in all cases: protein: recombinant; tags: N-terminal GST; dsDNA, one strand shown
ERF = molecular target: T1, ERF (Homo sapiens, UniProt P50548 1-548)
T1 sequence: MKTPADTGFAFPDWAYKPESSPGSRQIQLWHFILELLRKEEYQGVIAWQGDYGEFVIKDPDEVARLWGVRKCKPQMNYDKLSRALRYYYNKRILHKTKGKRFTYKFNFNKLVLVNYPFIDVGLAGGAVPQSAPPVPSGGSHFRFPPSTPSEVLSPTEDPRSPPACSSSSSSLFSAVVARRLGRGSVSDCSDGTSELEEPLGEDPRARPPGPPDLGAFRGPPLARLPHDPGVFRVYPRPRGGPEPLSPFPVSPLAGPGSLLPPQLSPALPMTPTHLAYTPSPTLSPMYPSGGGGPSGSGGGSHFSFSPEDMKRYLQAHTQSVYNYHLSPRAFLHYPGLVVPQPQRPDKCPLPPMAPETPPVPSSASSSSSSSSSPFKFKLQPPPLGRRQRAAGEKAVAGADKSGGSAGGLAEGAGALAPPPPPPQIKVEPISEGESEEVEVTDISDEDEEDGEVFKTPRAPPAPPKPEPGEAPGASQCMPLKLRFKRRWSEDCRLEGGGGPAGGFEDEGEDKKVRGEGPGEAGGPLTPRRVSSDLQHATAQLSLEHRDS
Summary of the method: (§1)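 In yeast, human transcription factors were expressed with a GST fusion, then pulled down on glutathione beads and given DNA barcodes. Pooled with a tag-only sample, they were exposed to 200 nmole of a 16-mer random double-stranded DNA library (Tris/NaCl/DTT/glycerol buffer, room temperature, 30 min), washed, crosslinked with 0.1% formaldehyde, proximity-ligated using BsaI/T4 ligase for 1 h at 37 °C, PCR-amplified and read on an Illumina NextSeq500. Each hexamer's frequency of reads for a factor, divided by the matching frequency for the tag-only sample, gives the binding signal.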

ETV3L = molecular target: T2, ETV3L (Homo sapiens, UniProt Q6ZN32 1-361)
T2 sequence: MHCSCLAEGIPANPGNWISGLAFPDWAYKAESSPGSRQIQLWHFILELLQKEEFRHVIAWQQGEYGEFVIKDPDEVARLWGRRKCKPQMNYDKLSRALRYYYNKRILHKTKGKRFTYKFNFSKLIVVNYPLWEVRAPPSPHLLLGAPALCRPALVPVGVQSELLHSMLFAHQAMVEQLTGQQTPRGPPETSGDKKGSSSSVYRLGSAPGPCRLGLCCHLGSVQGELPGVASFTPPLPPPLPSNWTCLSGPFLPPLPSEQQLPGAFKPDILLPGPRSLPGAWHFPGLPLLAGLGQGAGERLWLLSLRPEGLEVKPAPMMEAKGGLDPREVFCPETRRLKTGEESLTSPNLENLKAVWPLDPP
Summary of the method: as §1

ETV7 = molecular target: T3, ETV7 (Homo sapiens, UniProt Q9Y603 1-341)
T3 sequence: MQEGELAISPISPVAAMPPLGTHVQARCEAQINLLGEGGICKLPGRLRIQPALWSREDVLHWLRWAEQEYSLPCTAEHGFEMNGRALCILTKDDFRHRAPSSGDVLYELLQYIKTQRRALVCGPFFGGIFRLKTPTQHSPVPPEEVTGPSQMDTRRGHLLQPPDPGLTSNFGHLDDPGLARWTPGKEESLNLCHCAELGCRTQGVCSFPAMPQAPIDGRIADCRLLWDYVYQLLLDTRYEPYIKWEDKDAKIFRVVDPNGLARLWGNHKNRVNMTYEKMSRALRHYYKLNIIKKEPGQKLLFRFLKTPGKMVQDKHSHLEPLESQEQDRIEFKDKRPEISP
Summary of the method: as §1

ELF5 = molecular target: T4, ELF5 (Homo sapiens, UniProt Q9UKW6-2 1-255)
T4 sequence: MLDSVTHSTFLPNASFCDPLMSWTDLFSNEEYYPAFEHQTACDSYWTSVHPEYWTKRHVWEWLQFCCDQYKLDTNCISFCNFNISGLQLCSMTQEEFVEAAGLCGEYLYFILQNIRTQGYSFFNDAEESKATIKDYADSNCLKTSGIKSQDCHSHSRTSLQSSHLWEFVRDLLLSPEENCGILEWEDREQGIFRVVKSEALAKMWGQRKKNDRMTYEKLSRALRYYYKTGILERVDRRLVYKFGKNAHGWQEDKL
Summary of the method: as §1

SPDEF = molecular target: T5, SPDEF (Homo sapiens, UniProt O95238 1-335)
T5 sequence: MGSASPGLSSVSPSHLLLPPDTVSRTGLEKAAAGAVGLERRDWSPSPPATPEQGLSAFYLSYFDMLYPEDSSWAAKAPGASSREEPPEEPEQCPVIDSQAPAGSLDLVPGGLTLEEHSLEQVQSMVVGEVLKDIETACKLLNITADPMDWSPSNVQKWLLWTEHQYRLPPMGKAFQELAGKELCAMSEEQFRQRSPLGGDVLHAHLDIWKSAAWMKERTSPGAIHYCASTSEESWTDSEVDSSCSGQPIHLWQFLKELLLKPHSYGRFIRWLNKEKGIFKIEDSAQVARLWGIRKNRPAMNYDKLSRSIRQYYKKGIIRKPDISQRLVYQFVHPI
Summary of the method: as §1

ETV3 = molecular target: T6, ETV3 (Homo sapiens, UniProt P41162-2 1-143)
T6 sequence: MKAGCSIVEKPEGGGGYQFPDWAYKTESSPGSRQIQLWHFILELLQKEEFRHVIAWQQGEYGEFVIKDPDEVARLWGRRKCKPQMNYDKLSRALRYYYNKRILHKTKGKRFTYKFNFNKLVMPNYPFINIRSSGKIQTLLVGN
Summary of the method: as §1

ETV6 = ETV6 (Homo sapiens, UniProt P41212 1-452)
Summary of the method: as §1

ETS2 = molecular target: T7, ETS2 (Homo sapiens, UniProt P15036 1-469)
T7 sequence: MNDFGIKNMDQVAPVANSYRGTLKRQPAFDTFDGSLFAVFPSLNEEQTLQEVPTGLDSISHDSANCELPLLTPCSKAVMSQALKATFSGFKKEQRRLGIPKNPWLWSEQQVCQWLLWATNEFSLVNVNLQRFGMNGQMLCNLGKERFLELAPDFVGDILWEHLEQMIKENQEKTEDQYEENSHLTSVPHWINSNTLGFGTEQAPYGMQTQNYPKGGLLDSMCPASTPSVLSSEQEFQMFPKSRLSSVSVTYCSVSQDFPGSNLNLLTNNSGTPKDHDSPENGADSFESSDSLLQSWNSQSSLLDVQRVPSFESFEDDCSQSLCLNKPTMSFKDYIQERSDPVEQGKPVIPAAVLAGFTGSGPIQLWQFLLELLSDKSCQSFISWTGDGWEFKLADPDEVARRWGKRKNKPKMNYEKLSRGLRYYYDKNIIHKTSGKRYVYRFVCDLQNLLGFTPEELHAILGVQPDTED
Summary of the method: as §1

ETV6, sequence (P41212 whole entry): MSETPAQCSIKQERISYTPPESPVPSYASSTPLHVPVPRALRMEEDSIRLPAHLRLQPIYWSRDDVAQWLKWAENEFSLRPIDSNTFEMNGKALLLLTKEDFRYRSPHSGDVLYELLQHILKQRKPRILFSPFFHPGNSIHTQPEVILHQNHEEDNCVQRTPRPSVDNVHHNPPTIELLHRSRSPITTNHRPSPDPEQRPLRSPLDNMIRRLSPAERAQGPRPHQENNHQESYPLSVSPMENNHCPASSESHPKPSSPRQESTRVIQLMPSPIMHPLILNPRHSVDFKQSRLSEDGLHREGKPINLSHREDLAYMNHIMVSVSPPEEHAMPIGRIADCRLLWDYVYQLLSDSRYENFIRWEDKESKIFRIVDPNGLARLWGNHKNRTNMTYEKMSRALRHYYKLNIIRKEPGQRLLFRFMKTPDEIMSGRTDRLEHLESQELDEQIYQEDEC

Sequence | binding signal (ERF) | binding signal (ETV3L) | binding signal (ETV7) | binding signal (ELF5) | binding signal (SPDEF) | binding signal (ETV3) | binding signal (ETV6) | binding signal (ETS2)
CGATGA | 1.14 fold enrichment (6-mer frequency, TF over GST control) | 1.12 fold enrichment (6-mer frequency, TF over GST control) | 1.13 fold enrichment (6-mer frequency, TF over GST control) | 1.01 fold enrichment (6-mer frequency, TF over GST control) | – | – | – | –
TAGTAA | 1.09 fold enrichment (6-mer frequency, TF over GST control) | 1.04 fold enrichment (6-mer frequency, TF over GST control) | 1.16 fold enrichment (6-mer frequency, TF over GST control) | 1.04 fold enrichment (6-mer frequency, TF over GST control) | 1.02 fold enrichment (6-mer frequency, TF over GST control) | 1.06 fold enrichment (6-mer frequency, TF over GST control) | 1.07 fold enrichment (6-mer frequency, TF over GST control) | –
TCTGGG | 1.16 fold enrichment (6-mer frequency, TF over GST control) | 1.11 fold enrichment (6-mer frequency, TF over GST control) | 1.07 fold enrichment (6-mer frequency, TF over GST control) | 1.08 fold enrichment (6-mer frequency, TF over GST control) | 1.07 fold enrichment (6-mer frequency, TF over GST control) | 1.09 fold enrichment (6-mer frequency, TF over GST control) | 1.14 fold enrichment (6-mer frequency, TF over GST control) | –
TTATCA | 1.14 fold enrichment (6-mer frequency, TF over GST control) | 1.15 fold enrichment (6-mer frequency, TF over GST control) | 1.03 fold enrichment (6-mer frequency, TF over GST control) | 1.07 fold enrichment (6-mer frequency, TF over GST control) | – | 1.09 fold enrichment (6-mer frequency, TF over GST control) | 1 fold enrichment (6-mer frequency, TF over GST control) | 1.04 fold enrichment (6-mer frequency, TF over GST control)
AACCCA | 1.1 fold enrichment (6-mer frequency, TF over GST control) | 1.06 fold enrichment (6-mer frequency, TF over GST control) | 1.14 fold enrichment (6-mer frequency, TF over GST control) | 1.05 fold enrichment (6-mer frequency, TF over GST control) | – | – | 1.09 fold enrichment (6-mer frequency, TF over GST control) | 1.04 fold enrichment (6-mer frequency, TF over GST control)
CATGGG | 1.01 fold enrichment (6-mer frequency, TF over GST control) | 1.14 fold enrichment (6-mer frequency, TF over GST control) | 1.03 fold enrichment (6-mer frequency, TF over GST control) | 1.04 fold enrichment (6-mer frequency, TF over GST control) | – | – | 1.01 fold enrichment (6-mer frequency, TF over GST control) | –
TGCGCG | 1.24 fold enrichment (6-mer frequency, TF over GST control) | 1.02 fold enrichment (6-mer frequency, TF over GST control) | 1.23 fold enrichment (6-mer frequency, TF over GST control) | 1.01 fold enrichment (6-mer frequency, TF over GST control) | – | 1.03 fold enrichment (6-mer frequency, TF over GST control) | 1.14 fold enrichment (6-mer frequency, TF over GST control) | –
GATAAT | 1.11 fold enrichment (6-mer frequency, TF over GST control) | 1.12 fold enrichment (6-mer frequency, TF over GST control) | 1.12 fold enrichment (6-mer frequency, TF over GST control) | 1.08 fold enrichment (6-mer frequency, TF over GST control) | – | 1.15 fold enrichment (6-mer frequency, TF over GST control) | 1.05 fold enrichment (6-mer frequency, TF over GST control) | 1.18 fold enrichment (6-mer frequency, TF over GST control)
AACGCC | 1 fold enrichment (6-mer frequency, TF over GST control) | 1.11 fold enrichment (6-mer frequency, TF over GST control) | – | 1.01 fold enrichment (6-mer frequency, TF over GST control) | – | 1.06 fold enrichment (6-mer frequency, TF over GST control) | 1.19 fold enrichment (6-mer frequency, TF over GST control) | 1.06 fold enrichment (6-mer frequency, TF over GST control)
CACCAA | 1.18 fold enrichment (6-mer frequency, TF over GST control) | 1.06 fold enrichment (6-mer frequency, TF over GST control) | – | 1.03 fold enrichment (6-mer frequency, TF over GST control) | 1.03 fold enrichment (6-mer frequency, TF over GST control) | 1.1 fold enrichment (6-mer frequency, TF over GST control) | 1.07 fold enrichment (6-mer frequency, TF over GST control) | –
ATCATT | 1.13 fold enrichment (6-mer frequency, TF over GST control) | 1.07 fold enrichment (6-mer frequency, TF over GST control) | 1.01 fold enrichment (6-mer frequency, TF over GST control) | – | – | – | 1.06 fold enrichment (6-mer frequency, TF over GST control) | 1.01 fold enrichment (6-mer frequency, TF over GST control)
TATCAA | 1.08 fold enrichment (6-mer frequency, TF over GST control) | 1.06 fold enrichment (6-mer frequency, TF over GST control) | 1.09 fold enrichment (6-mer frequency, TF over GST control) | – | – | 1.04 fold enrichment (6-mer frequency, TF over GST control) | – | 1.05 fold enrichment (6-mer frequency, TF over GST control)
CGATCA | 1.09 fold enrichment (6-mer frequency, TF over GST control) | 1.1 fold enrichment (6-mer frequency, TF over GST control) | 1.08 fold enrichment (6-mer frequency, TF over GST control) | – | – | 1.1 fold enrichment (6-mer frequency, TF over GST control) | 1.05 fold enrichment (6-mer frequency, TF over GST control) | 1.19 fold enrichment (6-mer frequency, TF over GST control)
AAGCCC | 1.11 fold enrichment (6-mer frequency, TF over GST control) | 1.07 fold enrichment (6-mer frequency, TF over GST control) | 1.01 fold enrichment (6-mer frequency, TF over GST control) | 1.02 fold enrichment (6-mer frequency, TF over GST control) | – | 1.1 fold enrichment (6-mer frequency, TF over GST control) | 1.03 fold enrichment (6-mer frequency, TF over GST control) | –
CCATTA | 1.07 fold enrichment (6-mer frequency, TF over GST control) | 1.16 fold enrichment (6-mer frequency, TF over GST control) | 1.13 fold enrichment (6-mer frequency, TF over GST control) | 1.08 fold enrichment (6-mer frequency, TF over GST control) | – | 1.11 fold enrichment (6-mer frequency, TF over GST control) | 1.13 fold enrichment (6-mer frequency, TF over GST control) | 1.12 fold enrichment (6-mer frequency, TF over GST control)
GCCCCC | 1.24 fold enrichment (6-mer frequency, TF over GST control) | 1.16 fold enrichment (6-mer frequency, TF over GST control) | – | 1.04 fold enrichment (6-mer frequency, TF over GST control) | – | 1.21 fold enrichment (6-mer frequency, TF over GST control) | 1.05 fold enrichment (6-mer frequency, TF over GST control) | 1.03 fold enrichment (6-mer frequency, TF over GST control)
